Molecules are shown by their SMILES.

The subject of this test is RIVA. Put plainly: growth inhibition by drug plus 177Lu-lilotomab satetraxetan (1 - RLU/untreated control) (fraction); higher = stronger inhibition. The conditions noted are these: 177Lu-lilotomab satetraxetan 0.5 ug/ml. As to the method: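 RIVA (RI-1) ABC-DLBCL cells were pretreated or not for 18 h with 0.5 ug/ml 177Lu-lilotomab satetraxetan (600 MBq/mg), washed and seeded (3000 cells/well) on 384-well plates pre-printed with the Selleck Cambridge Cancer Compound library. Viability was read by RealTime-Glo luminescence on days 3-6 after seeding. Effect = 1 - RLU/mean RLU of the 48 untreated no-drug control wells per plate; Bliss score = (M-E)/(1-Fa).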

As to `COc1ccccc1OCC(O)CN1CCN(CC(=O)Nc2c(C)cccc2C)CC1` (stereo not given) [Ranolazine (Ranexa)], the “growth inhibition by drug plus 177Lu-lilotomab satetraxetan” value (“growth inhibition” below) (10 nM, time (day): 3) was determined as 0.412; the “growth inhibition” value (10 nM, time (day): 4) came to 0.527; the “growth inhibition” value (10 nM, time (day): 5) was 0.544; the “growth inhibition” value (10 nM, time (day): 6) came to 0.551; the “growth inhibition” value (100 nM, time (day): 3) turned out to be 0.294; the “growth inhibition” value (100 nM, time (day): 4) was determined as 0.438. The “growth inhibition” value amounted to 0.446 (100 nM, time (day): 5) and 0.418 (100 nM, time (day): 6).
In the case of `COc1ccc(CNC(=O)Nc2ncc([N+](=O)[O-])s2)cc1`, the “growth inhibition” value came to 0.496 (10 nM, time (day): 3); 0.573 (10 nM, time (day): 4); 0.599 (10 nM, time (day): 5); 0.609 (10 nM, time (day): 6); 0.44 (100 nM, time (day): 3); 0.479 (100 nM, time (day): 4). Further, the “growth inhibition” value is 0.489 (100 nM, time (day): 5) and 0.47 (100 nM, time (day): 6).
On to `COc1cc2c(cc1O)CC[C@@H]1[C@@H]2CC[C@]2(C)[C@@H](O)CC[C@@H]12` [2-Methoxyestradiol], for which the “growth inhibition” value (10 nM, time (day): 3) amounted to 0.476; the “growth inhibition” value (10 nM, time (day): 4) is 0.534; the “growth inhibition” value (10 nM, time (day): 5) was determined as 0.548; the “growth inhibition” value (10 nM, time (day): 6) was 0.552; the “growth inhibition” value (100 nM, time (day): 3) came out at 0.308; the “growth inhibition” value (100 nM, time (day): 4) stood at 0.401. The “growth inhibition” value is, setting by setting: (100 nM, time (day): 5) 0.422; (100 nM, time (day): 6) 0.439.
Regarding `Cc1nc(Nc2ncc(C(=O)Nc3c(C)cccc3Cl)s2)cc(N2CCN(CCO)CC2)n1`, the “growth inhibition” value reads like this: (10 nM, time (day): 3) 0.558; (10 nM, time (day): 4) 0.581; (10 nM, time (day): 5) 0.582; (10 nM, time (day): 6) 0.575; (100 nM, time (day): 3) 0.838; (100 nM, time (day): 4) 0.89. In addition, the “growth inhibition” value runs as follows: (100 nM, time (day): 5) 0.901; (100 nM, time (day): 6) 0.91.
With `Nc1ccccc1NC(=O)c1ccc(CNc2nccc(-c3cccnc3)n2)cc1` [Mocetinostat (MGCD0103)], the “growth inhibition” value by setting is: (10 nM, time (day): 3) 0.466; (10 nM, time (day): 4) 0.553; (10 nM, time (day): 5) 0.579; (10 nM, time (day): 6) 0.576; (100 nM, time (day): 3) 0.681; (100 nM, time (day): 4) 0.692. Further, the “growth inhibition” value (100 nM, time (day): 5) is 0.705 and the “growth inhibition” value (100 nM, time (day): 6) is 0.7.

The values above are taken from the supplement of paper PMC6897291.
